# Reference: PubChem BioAssay (NCI)
# Values joined by “and” are separate entries in the source; they are usually repeats but may differ in a detail not shown here. Identical values can stand only once. The panel holds about 83,000 compounds, 20% with a hit somewhere; the sample as a whole holds those more often.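 Assay: single dose, 48 h. Readout: percent growth (0 = no net growth; negative = cell death). Active: <10.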 Unmarked numbers belong to inactive results. Active and inactive are the calls of the source.
# Tested on: RPMI-8226 leukemia
# Assay: NCI-60 one-dose screen, 48 h (100 = growth as untreated, 0 = no growth, -100 = all killed)
# Conditions: 10 µM unless noted
row,Structure (SMILES),growth
1,Cc1ccc(Cl)cc1NC(=O)N/C(N)=N/c1nc2ccccc2s1,-7.24% (active)
2,Nc1cc(-c2c[nH]c3ccc(Cl)cc23)nc2cc(-c3c[nH]c4ccccc34)nn12,0.472% (active)
3,COc1cc(CNC(=O)C[C@H](C)CCC=C(C)C)ccc1OCc1cn(-c2ccc(Cl)c(Cl)c2)nn1,77.6%
4,C[C@@H](Nc1c(C#N)cnc2ccc(-c3cnc4[nH]ncc4c3)cc12)c1ccccc1,-1.82% (active)
5,COc1ccc(C2=NN(C(=O)[C@H]3[C@@H](c4ccco4)c4sc(=O)[nH]c4S[C@@H]3C)C(c3ccc4ccccc4c3)C2)cc1 (stereo partly drawn),8.59% (active)
6,Cc1cc(C)c2[nH]c(=O)c(C(c3nnnn3Cc3ccc4c(c3)OCO4)N3CCN(C)CC3)cc2c1 (stereo not drawn),100%
7,COc1ccc(NC(=O)N/N=C/c2c[nH]c3ccccc23)cc1,24.9%
8,COc1ccc2[nH]c(O)c(N=NC(=O)c3ccc4nc(-c5ccc(Cl)cc5)[nH]c4c3)c2c1,103%
9,Cc1ccc(O)cc1Nc1nc(SCCN2CCOCC2)nc2c1cnn2CC(Cl)c1ccc(Br)cc1 (stereo not drawn),16.8%
10,CCOc1ccccc1[C@H]1C(C(=O)c2ccc(Cl)cc2)C2(N[C@@H]1c1ccccc1)C(=O)Nc1ccc(Br)cc12 (stereo partly drawn),5.23% (active)
11,CC1(C)CC(=O)C2=C(C1)OC(N)=C(c1nc3ccccc3[nH]1)C2c1ccc(Cl)cc1 (stereo not drawn),45.8% and 109%
12,COc1ccc(-c2cc(C(=O)N=Nc3c(O)[nH]c4ccc(Cl)cc34)c3ccccc3n2)cc1OC,119%
13,COc1ccc2c(c1)c(-c1cc(N)n3nc(-c4c[nH]c5ccccc45)cc3n1)cn2C,-9.07% (active)
14,Cc1ccc2c(c1)nc(-c1ccccc1)n2CC(=O)N=Nc1c(O)[nH]c2ccc(Cl)cc12,-17% (active)
15,CS(=O)(=O)Nc1cccc(-n2c(COc3ccc(OC(F)(F)F)cc3)nc3ccccc32)c1,76.7% and 98.1%
16,Oc1ccc(Cl)c(Nc2nc(SCCN3CCOCC3)nc3c2cnn3CC(Cl)c2ccc(Br)cc2)c1 (stereo not drawn),19.2%
17,COc1ccccc1NC(=O)N/N=C/c1c[nH]c2ccccc12,13.5%
18,Nc1cccc(-n2c(COc3ccc(I)cc3)nc3ccccc32)c1,68.9% and 104%
19,O=C1CCC(N2C(=O)c3cccc(NCCCCCC(=O)N4CCN(c5ccc6nc7c(nc6c5C(F)(F)F)C(=O)c5ncccc5C7=O)CC4)c3C2=O)C(=O)N1 (stereo not drawn),-0.232% (active)

row,Structure (SMILES),growth
1,OCCn1cc(-c2nc3ccc4[nH]ncc4c3c3c2CCCC3)cn1,31.4%
2,Cc1ccc(N=Nc2c(N)nn3c(-c4cc5cc(Br)ccc5oc4=O)ccnc23)cc1,93.5%
3,COc1ccc(C(=O)C[n+]2cccc3c4ccccc4ccc32)cc1,25.2%
4,CCCCCCCCCc1ccc(C(=O)Nc2cc(C)ccc2C(=O)OC)cc1,81.6%
5,Cc1nc(Nc2ccccn2)sc1C1=NNC(c2ccccc2F)C1 (stereo not drawn),30.4%
6,NS(=O)(=O)c1ccc(Nc2nc(N/N=C/c3cc(Br)c(O)c(Br)c3)nc(Nc3ccccc3)n2)cc1,79.4%
7,C=CC(=O)Nc1ccc(C(=O)/C=C/c2ccc(N(C)C)cc2)c(O)c1,6.01% (active)
8,CCCCCCCCc1ccc(C(=O)Nc2cccc(O)c2)cc1,35%
9,Clc1ccc(-c2nc3c4c(-c5ccccc5)c(-c5ccccc5)n(Cc5ccccc5)c4ncn3n2)cc1,-34.7% (active)
10,Nc1nn2c(-c3cc4cc(Br)ccc4oc3=O)ccnc2c1N=Nc1ccc(S(N)(=O)=O)cc1,109%
11,Cc1ccc(C(=O)Nc2cc(-n3ccnc3)cc(C(F)(F)F)c2)cc1-n1cc(-c2cnc3cccnn23)nn1,85.2%
12,Cc1cccc(C)c1Nc1nnc(-c2c[nH]c3ccccc23)o1,86%
13,COc1cc(CNC(=O)C[C@H](C)CCC=C(C)C)ccc1OCc1cn(-c2cccc(C(F)(F)F)c2)nn1,89.8%
14,CC1=C(C(=O)OCc2ccccc2)C(c2ccc(N(C)C)cc2)n2c(nc3ccccc32)N1 (stereo not drawn),81.4%
15,CCc1ccc(SC2c3cc(OC)ccc3Oc3nc(N)c(C#N)c(N)c32)cc1 (stereo not drawn),-15.6% (active)
16,CCCn1c(NC(=O)c2cccc(C(N)=O)c2)nc2cc(CN3CCCCC3)ccc21,80.7%
17,C/C(=N/O)c1ccc(NC(=O)CSc2nnc(-c3ccc(-c4nc5ccc(Cl)cc5[nH]4)cc3)o2)cc1,18.2%
18,CC[C@@]12CC(C(=O)OC)=C3Nc4cc5c(cc4[C@@]34CCN(C[C@H]3O[C@H]31)[C@@H]24)[C@@H]1[C@H](O5)[C@@H](O)[C@@]2(CC)CC(C(=O)OC)=C3Nc4cc(O)ccc4[C@@]34CCN1[C@@H]24,-9.59% (active)
19,N#Cc1c(-c2ccc(F)cc2)nc(SCc2ccccc2)nc1N1CCNCC1,-58% (active)
